# Data reported in PubChem BioAssay AID1851 (National Center for Advancing Translational Sciences (NCATS), 2009).
# Screen size: about 16,000 compounds; about 2,600 (16%) were called active. About 20% were inconclusive and are not listed. The list is a sample of the results. Unmarked numbers belong to inactive results. Calls come from the whole dose curve; as a rule, active = well fitted curve in the direction sought with a large enough effect; inconclusive = small, poorly fitted or top-dose-only effect, or effect the other way; inactive = no such curve, though single readings can be large or run the other way.
# Molecular target: Cytochrome P450 2D6 (Homo sapiens) (UniProt P10635)
# Sequence (P10635 whole entry, looked up): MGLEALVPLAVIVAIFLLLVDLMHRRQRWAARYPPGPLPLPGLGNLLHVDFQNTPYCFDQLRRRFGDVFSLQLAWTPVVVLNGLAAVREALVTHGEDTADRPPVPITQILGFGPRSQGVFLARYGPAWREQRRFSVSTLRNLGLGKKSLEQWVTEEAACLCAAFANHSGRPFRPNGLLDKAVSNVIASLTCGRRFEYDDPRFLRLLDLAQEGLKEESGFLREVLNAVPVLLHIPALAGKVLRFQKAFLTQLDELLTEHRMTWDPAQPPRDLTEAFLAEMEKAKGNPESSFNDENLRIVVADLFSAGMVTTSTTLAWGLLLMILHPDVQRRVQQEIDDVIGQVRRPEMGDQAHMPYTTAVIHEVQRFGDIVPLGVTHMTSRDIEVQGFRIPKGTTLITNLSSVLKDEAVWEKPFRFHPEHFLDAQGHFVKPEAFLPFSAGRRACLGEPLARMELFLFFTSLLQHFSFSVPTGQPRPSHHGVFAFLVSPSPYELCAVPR
# Assay: Cytochrome panel assay with activity outcomes
# Settings: recombinant CYP, pro-luciferin dealkylation, luminescence, p450-cyp2d6; series mostly up to 57.1 µM; activity, negative = inhibition: at the top concentration
# % is set by controls: 0 for no effect and ±100 for the full control effect.
Compound,AC50,"activity, negative = inhibition"
COC(=O)[C@H](C)NC(=O)C/C=C\[C@@H](C)[C@H]1C=C[C@H](O)[C@@H](CO)O1,,3.59% [at 11.4 µM]
COc1ccc2c(C)cc(N3CCOCC3)nc2c1,,-26.1%
O=C(N/N=C(\c1ccccc1)c1cccnc1)C(O)(c1ccccc1)c1ccccc1,,-25.7%
Cc1ccc(C)c(NC(=O)C2C3CCCC2C3c2ccccc2)c1 (stereo unspecified),2.82 µM (active),
OC[C@@H]1O[C@H](n2cnc3c(/C=C(\O)c4ccccc4)ncnc32)[C@H](O)[C@@H]1O,,3.57% [at 11.4 µM]
CNC(=O)c1nnn(Cc2ccccc2)c1NC(=O)C(F)(F)F,,14.6%
CC[C@]1(O)C[C@@H]2CN(CCc3c([nH]c4ccccc34)[C@](C(=O)OC)(c3cc4c(cc3OC)N(C=O)[C@H]3[C@@](O)(C(=O)OC)[C@H](C(=O)OC)[C@@]5(CC)C=CCN6CC[C@]43[C@H]65)C2)C1,,10.5%
COCCn1c(=O)c(-c2cc(F)cc(F)c2)nc2cnc(N(C)C)nc21,,11.4%
COc1ccc(C(O)P(=O)(OC(C)C)OC(C)C)cc1OC (stereo unspecified),,-13.6%
Cc1ccc(SCC(=O)NNC(=O)C2CCCCC2)cc1,,-7.86%
COc1cccc2c1C(=O)c1c(O)c3c(c(O)c1C2=O)C[C@@](O)(C(=O)CO)C[C@H]3O[C@H]1C[C@@H](N)[C@H](O)[C@@H](C)O1.[W],,4.97% [at 11.4 µM]
C[C@@H](C(=O)Nc1ccc2ccccc2c1)[C@@H]1C[C@@]1(C)[C@@H](NS(=O)(=O)c1ccc(-c2ccccc2)cc1)c1ccccc1,,3.73%
CN(C)C(=O)CN(c1ccc2c(c1)OCO2)S(C)(=O)=O,,-17.5%
CCOC(=O)Cc1csc(NC(=O)CCCCCN2C(=O)c3ccccc3C2=O)n1,14.1 µM (active),
N=C(C[C@@H](O)COc1ccccc1-c1ccccc1)N1CCCCC1,31.6 µM (active),
O=c1c(-c2ccc(O)cc2)coc2cc(O)cc(O)c12,,6.84%
CCOC(=O)N/N=C1/C[C@@H](O)[C@@H](O)[C@@H]2[C@@H]3C(=O)N([C@@H](C)c4ccccc4)C(=O)[C@H]3CC[C@@H]12,,0.427% [at 11.4 µM]
Oc1ccccc1CNn1cnnc1,,17.8%
OCCN=c1cc(-c2ccccc2)oc2ccc(Cl)cc12,6.31 µM (active),
CCCCNc1cc(=O)oc2ccccc12,,-10.8%
CC(C)[C@@H]1[C@H]2CC[C@H](C2)[C@H]1N,,3.78%
N#Cc1c(-c2ccccc2)cc(C2CC2)nc1SCC(=O)c1cccs1,,30.5%
O=C(C1CCN(S(=O)(=O)c2cccc3nsnc23)CC1)N1CCCc2ccccc21,,-22.1%
Cn1c(=O)c(-c2ccccc2)nc2cncnc21,,0.107%
CCOC(=O)COc1cc(OCC(=O)OCC)c2c(=O)cc(-c3ccccc3)oc2c1,,32.3%
CC1CCCCN1c1cc(C#N)c(C#N)cc1[N+](=O)[O-] (stereo unspecified),,-1.76%

Compound,AC50,"activity, negative = inhibition"
Cc1ccc(NC(=O)c2ccc(NCC3CCCO3)c([N+](=O)[O-])c2)cc1Cl (stereo unspecified),,-20.3%
CN(C)C(=O)c1ccc(-c2cncnc2NCCc2cnc[nH]2)cc1,0.794 µM (active),
O=C(COc1ccccc1C(=O)N/N=C\c1ccc(O)c(O)c1)N/N=C/c1ccc(O)c(O)c1,,-6.7%
CC(=O)OCC(=O)[C@@]1(O)CC[C@@H]2[C@H]3CCC4=CC(=O)C=C[C@]4(C)[C@]3(F)[C@@H](O)C[C@@]21C,,-1.72% [at 25.6 µM]
COc1cc(CNCCc2c[nH]c3ccccc23)ccc1OCc1ccccc1F,3.98 µM (active),
CCN(CC)Cc1c(O)ccc2c(=O)c(Oc3ccccc3OC)coc12,,6.48%
CCC/C=C(\CCC)C(NS(=O)(=O)c1ccc(Cl)cc1)c1ccccc1 (stereo unspecified),20 µM (active),
CCC(CC)C(=O)c1c[nH]c(C(=O)NCCc2ccccn2)c1,,4.03%
CCOc1ccc(N(C(=O)/C=C/C(=O)Nc2cc(C)on2)C(C(=O)NC2CCCC2)c2ccccc2C)cc1 (stereo unspecified),14.1 µM (active),
CCNc1ncc2nc(CCc3ccccc3)c(=O)n(CCOC)c2n1,0.398 µM (active),
Cc1cccc(-c2n[nH]c([N+](=O)[O-])n2)c1,,-6.53%
COC(=O)CSc1ncc(OC)c(OC)n1,,-7.49%
Cc1cc(C)cc(Oc2coc3cc(OC(=O)c4cccs4)ccc3c2=O)c1,,3.44%
COc1ccc(-c2nc(-c3cccc(C)c3)nc(N3CCN(C)CC3)c2C#N)cc1,,-4.97%
O=C(O)Cc1nn(Cc2ccc(Br)cc2F)c(=O)c2ccccc12,,1.91%
CC(=O)OC[C@@H]1O[C@@H](O/N=C2/C[C@@H](O)[C@@H](O)[C@@H]3[C@@H]4C(=O)N(C(C)(C)C)C(=O)[C@H]4CC[C@@H]23)[C@H](OC(C)=O)[C@H](OC(C)=O)[C@@H]1OC(C)=O,,-13.3% [at 11.4 µM]
O=S(=O)(c1ccccc1)N1CCC2(CCCN(c3cccc(-c4ccccc4)c3)C2)CC1,,1.98%
CC1(C)O[C@@H]2C[C@H]3[C@H]4C[C@H](F)C5=CC(=O)C=C[C@@]5(C)[C@@H]4[C@H](O)C[C@]3(C)[C@]2(C(=O)CO)O1,,-4.12% [at 25.6 µM]
Cc1cc(=O)oc(C)c1C(=O)Nc1ccc(Cl)cn1,,2.86%
Cc1ccc(C(C(=O)NCc2ccco2)N(C(=O)CNC(=O)c2cccs2)c2ccc(C)cc2)cc1 (stereo unspecified),,6.82%
Cc1ccc(N[C@H](c2ccccc2)c2ccc3cccnc3c2O)cc1,,-11.8% [at 11.4 µM]
CC1(C)C(=O)C(c2ccccc2)=C2CN3C(=O)N(CCc4ccccc4)C(=O)C3(Cc3ccc(C(F)(F)F)cc3)C=C21 (stereo unspecified),,9.81%
CC(C)(C)NC(=O)Cn1cnc([N+](=O)[O-])n1,,-7.65%
COc1cc(C2C(C#N)=C(N)N(Nc3ccccc3)C3=C2C(=O)CC(C)(C)C3)ccc1OCc1cccc(F)c1 (stereo unspecified),,-10.8%
Cc1cnc(CNc2ccnc(-c3c(C)noc3C)n2)cn1,,-9.71%
